Laboratory results from article PMC4552634, “A New Set of Chemical Starting Points with Plasmodium falciparum Transmission-Blocking Potential for Antimalarial Drug Discovery” (PLoS ONE, 2015).
About 3,200 (25%) of roughly 13,000 compounds showed an effect of 50% or more. Some of the results follow.

These molecules were tested on P. falciparum stage V gametocytes. Details: 48 h, 5 µM; inhibitor.
Design: BacTiter-Glo ATP luminescence viability of purified stage V gametocytes in 384-well plates, per cent inhibition versus DMSO

Row | SMILES | % Inhibition
1 | CN1CCN(CCCN(Cc2ccc(-c3ccc(CNC4CCCC4)cc3)cc2)C(=O)CCC2CCCC2)CC1 [TCMDC-140560] | 99.06%
2 | CCCn1c(Sc2ccc(C#N)c([N+](=O)[O-])c2)nnc1-c1ccc(N(C)C)cc1 [TCMDC-135610] | 57.06%
3 | CN1CC=C(c2c[nH]c3ccc(Sc4ccccc4)cc23)CC1 [TCMDC-138969] | 5.413%
4 | NCc1ccc(CNCc2ccc(-c3ccc(-c4nc5cc(C(F)(F)F)ccc5[nH]4)s3)cc2)cc1.O=C(O)C(F)(F)F [TCMDC-132814] | 75.71%
5 | Fc1ccc(-c2oc(C3CCN(CCc4ccc(-c5nc(=S)o[nH]5)cc4)CC3)nc2COCC(F)(F)F)cc1 [TCMDC-138124] | 11.59%
6 | Cc1cc(OCCCN2CCC(NC(=O)c3ccc(Br)cc3)C2)c2ccccc2n1 (stereo not drawn) [TCMDC-136284] | 3.225%
7 | CN(C)CCCN1CCN(C(=O)c2cccc(-c3noc(C(F)(F)F)n3)c2)CC1 [TCMDC-132384] | -19.31%
8 | Cc1ccc(NC(=O)c2ccc(CN3CCCN(CC4CCCCC4)CC3)cc2)cc1F [TCMDC-136393] | -36.95%
9 | Cn1nc(-c2ccc(NC(=O)Nc3cc(C(F)(F)F)ccc3F)cc2)c2cnc(NCCCCN3CCCC3)nc21 [TCMDC-141585] | 81.15%
10 | O=C(CCc1cnc[nH]1)Nc1cccc(-c2cccc(-c3nc4ccccc4[nH]3)c2)c1 [TCMDC-132151] | 78.34%
11 | CC(C)NC(=O)Cn1cc(C2CCN(CC3CCN(C(=O)/C=C/c4ccc(Cl)c(Cl)c4)CC3)CC2)c2ccccc21 [TCMDC-134172] | -9.49%
12 | Cc1cc(C2CCN(CCCCNC(=O)c3ccc(-c4ccc(C(F)(F)F)cc4)cc3)CC2)c(C)cc1OCCOC1CCCCO1 (stereo not shown) [TCMDC-138802] | -43.58%
13 | N[C@@H](Cc1ccc(O)cc1)C(=O)NC(c1ccccc1)c1c(O)ccc2ccccc12 (stereo partly drawn) [TCMDC-141232] | 9.479%
14 | NC(N)=Nc1cccc(NC(=O)Nc2cccc(N=C(N)N)c2)c1 [TCMDC-137209] | -4.06%
15 | NC(N)=Nc1nc(-c2cccc(NC(=O)C(F)(F)F)c2)cs1 [TCMDC-137441] | -3.219%
16 | COc1ccccc1/C=C/C(=O)N(C)C1CCN(CCCCCNC(=O)/C=C/c2ccc(Cl)c(Cl)c2)CC1 [TCMDC-139985] | 9.126%
17 | CCNc1cc(C)nc(Nc2ccc(NC(=O)c3c(F)cccc3Cl)cc2)n1 [TCMDC-124984] | 3.1%
18 | Nc1nc(Nc2cccc(Cl)c2)ncc1C(=O)NCc1ccncc1 [TCMDC-135688] | 0.6434%
19 | CN(C)Cc1ccc(CNC2CCN(Cc3ccccc3Cl)CC2)cc1 [TCMDC-141671] | -2.208%
20 | CNc1ccc(CNCc2cccc(-c3ccc(-c4nc5c(C)cccc5[nH]4)cc3)c2)cc1 [TCMDC-132979] | -24.36%
21 | CN(Cc1c(Cl)cnn1C)S(=O)(=O)c1ccc2ccccc2c1 [TCMDC-124903] | 3.551%
22 | CC(Cc1ccc(OCCCCOc2ccccc2)cc1)NCCCN1CCOCC1 (stereo not shown) [TCMDC-140018] | 107.6%

Row | SMILES | % Inhibition
23 | O=C(Nc1ccc(C(=O)N2CCN(CCN3CCN(c4cccc(C(F)(F)F)c4)CC3)CC2)cc1)c1ccc(OC(F)(F)F)cc1 [TCMDC-138147] | -46.71%
24 | COC(=O)C(C)(C)Cc1c(SC(C)(C)C)c2cc(C(C)C)ccc2n1Cc1ccc(Cl)cc1 [TCMDC-131973] | 5.735%
25 | COc1cc(NC(=O)/C=C/c2cc(F)cc(F)c2F)cc(OCCN2CCN(CCN3CCOCC3)CC2)c1 [TCMDC-140930] | -13.83%
26 | COc1ccc2nc3cc(Cl)ccc3c(NCCc3ccccc3)c2c1.Cl [TCMDC-137665] | -3.627%
27 | COc1ccccc1CNC(=O)c1nn(-c2ccc(Cl)cc2)c(=O)c2ccccc12 [TCMDC-125601] | -3.161%
28 | CN(C(=O)/C=C/c1cc(C(F)(F)F)ccc1F)C1CCN(CCCCCNC(=O)/C=C/c2ccc(Cl)c(Cl)c2)C1 (stereo not shown) [TCMDC-139997] | 27.91%
29 | Oc1ccc(CCNc2nc(NCc3ccccc3-c3ccc(C(F)(F)F)cc3)nc(N3CCNCC3)n2)cc1 [TCMDC-138323] | -0.8501%
30 | O=C(O)C(F)(F)F.c1cc(CNCCc2ccncc2)cc(-c2ccc(-c3nc4ccccc4[nH]3)cc2)c1 [TCMDC-132856] | -34.48%
31 | CC(C)CCNC(=O)C1Cc2c([nH]c3cc(Br)ccc23)C2(CCN(CCc3ccccc3)CC2)N1 (stereo not shown) [TCMDC-141259] | -3.364%
32 | O=C(/C=C/c1ccc(Cl)c(Cl)c1)NCCCCCN1CCC(NC(=O)Nc2ccc(Cl)c(Cl)c2)CC1 [TCMDC-139387] | -30.31%
33 | CN=C(N)c1ccc(NC(=O)C=Cc2ccc(C(=O)Nc3ccc(C(N)=NC)cc3)cc2)cc1 [TCMDC-137193] | 77.71%
34 | O=C(Nc1cccc(-c2ccc(-c3nc4cc(F)ccc4[nH]3)s2)c1)c1ccncc1 [TCMDC-136968] | -9.65%
35 | O=C(NC(Nc1ccc([N+](=O)[O-])cc1)C(Cl)(Cl)Cl)c1ccc(Cl)cc1 (stereo not shown) [TCMDC-125818] | 63.58%
36 | C=CC(=O)Nc1ccc(Cl)cc1C(O)c1ccccc1 (stereo not shown) [TCMDC-131787] | 1.536%
37 | CCc1cc2c(Sc3nnc(N)s3)ncnc2s1 [TCMDC-123993] | 80.67%
38 | CCC(NCc1ccc(-c2cncc(C(=O)NCC(C)C)c2)cc1)c1ccccc1 (stereo not shown) [TCMDC-134237] | 15.84%
39 | CSc1ccc(NC(=O)Nc2cc(C)nc3ccccc23)cc1 [TCMDC-139394] | 23.44%
40 | CN(Cc1ccccc1)C1CCN(CCc2c[nH]c3ccc(F)cc23)CC1 [TCMDC-131970] | 10.21%
41 | N#Cc1cccc(NC(=O)Nc2cccc(-c3ccc(-c4nc5ccc(C(F)(F)F)cc5[nH]4)cc3)c2)c1 [TCMDC-133191] | -49.97%
42 | Cc1cc(Nc2nc(NCc3cccnc3)nc3ccccc23)n[nH]1 [TCMDC-135161] | 33.23%
43 | Cc1cc(C=C2SC(=Nc3ccccc3)N(C3CCCC3)C2=O)c(C)n1-c1ccc(Cl)cc1 [TCMDC-125698] | -5.321%
